This is an account of results in PubChem BioAssay (NCI).

Test systems include NCI-H226 lung; HOP-62 NSCLC; NCI-H460 lung; HOP-92 NSCLC; NCI-H522 lung; A549/ATCC NSCLC; 786-0 renal; COLO 205 colon.
Holding throughout (assay): NCI-60 one-dose screen, 48 h (100 = growth as untreated, 0 = no growth, -100 = all killed)
What all share (details): 10 µM

Structures are written as SMILES. The panel holds about 83,000 compounds, 20% with a hit somewhere; the sample as a whole holds those more often.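 Negative percent growth values reflect cell death: -40 means 40% of the cells present at the start died, and -100 means all died.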 Unmarked numbers belong to inactive results. The source made the active and inactive calls. How the source made its calls: active means growth percent below 10; inactive means the rest.

As for `CC(=O)[C@H]1CC[C@]2(C)[C@@H]1CC[C@@H]1[C@@]3(C)CC(CCC#N)(CCC#N)C(=O)C(C)(C)[C@@H]3CC[C@]12C`, the growth in the test on NCI-H226 lung is 94.6%; in the test with HOP-62 NSCLC, 99.3%; with NCI-H460 lung, 101%; in the test on HOP-92 NSCLC, 105%; in the test on NCI-H522 lung it was 94.1%; in the test on A549/ATCC NSCLC, 103%. Moreover, the growth is 101% with 786-0 renal and 106% in the test with COLO 205 colon.
Take `COc1ccc(/C=C/c2nnc(/C=C/c3ccc(OC)c(OC)c3)o2)cc1OC`: the growth in the test on NCI-H226 lung was 63.5%; in the test on HOP-62 NSCLC, 35.3%; in the test with NCI-H460 lung it was 15.6%; in the test on HOP-92 NSCLC it was 20.4%; in the test with NCI-H522 lung it was 9.91% (active); in the test on A549/ATCC NSCLC, 32%. Also, the growth in the test on 786-0 renal was 12.8%; in the test with COLO 205 colon, 22%.
As to `COc1ccccc1-n1c(-c2csc(NC(C)=O)n2)n[nH]c1=S`, the growth in the test on NCI-H226 lung was 96.7%; in the test with NCI-H460 lung, 109%; with HOP-92 NSCLC, 96%; with NCI-H522 lung, 82.5%; with A549/ATCC NSCLC, 100%; in the test with 786-0 renal, 97.2%. For the same compound, in the test with COLO 205 colon, the growth is 115%.
Take `CC(C)=CCC/C(C)=C/CC/C(C)=C/CC/C=C(\C)CC/C=C(\C)CCC(=O)Nc1ccn(C2OC(CO)C(O)C2(F)F)c(=O)n1` (stereo unspecified): the growth in the test on NCI-H226 lung was 50.3%; in the test with HOP-62 NSCLC, 11.1%; in the test on NCI-H460 lung, 6.85% (active); in the test with HOP-92 NSCLC it was 10.2%; in the test on NCI-H522 lung, 26.1%; with 786-0 renal, -11.2% (active). Further, the growth in the test on COLO 205 colon is 43.5%.
With `CN(C)CCOc1ccccc1NC1=C(Cl)C(=O)C(Nc2ccccc2OCCN(C)C)=C(Cl)C1=O`, the growth in the test on NCI-H226 lung is 93.9%; in the test with HOP-62 NSCLC, 110%; in the test on NCI-H460 lung, 99.2%; in the test with HOP-92 NSCLC, 59.9%; in the test on NCI-H522 lung, -53.3% (active); in the test with A549/ATCC NSCLC, 84.7%. In addition, the growth with 786-0 renal was 74.8%; with COLO 205 colon it was -62% (active).
Regarding `O=C(Nc1cc(Cl)cc2c1-c1ccc(Cl)cc1C2O)C(Cl)Cl` (stereo unspecified), the growth with NCI-H226 lung was 55%; with HOP-62 NSCLC, 83.3%; in the test on NCI-H460 lung, 35.9%; in the test on HOP-92 NSCLC, 77.1%; in the test on NCI-H522 lung it was 84.2%; in the test with A549/ATCC NSCLC, 74.5%. Further, the results for the growth in the test on 786-0 renal and with COLO 205 colon were 98.4% and 94.2%, respectively.
In the case of `CNS(=O)(=O)Oc1ccc(-c2sc3cc(OS(=O)(=O)NC)ccc3c2C(=O)c2ccc(OCCN3CCCCC3)cc2)cc1`, the growth in the test with NCI-H226 lung was 84.4%; in the test with HOP-62 NSCLC, 79.8%; with NCI-H460 lung, 42.4%; with HOP-92 NSCLC, 64.2%; in the test on NCI-H522 lung it was 78.7%; with 786-0 renal it was 73.5%. Moreover, the growth in the test on COLO 205 colon is 77.9%.
With `c1ccc(CSc2ncccc2-c2nnc(SCCN3CCOCC3)o2)cc1`, the growth in the test with NCI-H226 lung is 114%; with HOP-62 NSCLC, 116%; in the test on NCI-H460 lung, 122%; in the test with NCI-H522 lung it was 105%; in the test on A549/ATCC NSCLC, 112%.
In the case of `NS(=O)(=O)Oc1ccc(NC(=O)C2CCCCCC2)cc1`, the growth with NCI-H226 lung is 100%; in the test with HOP-62 NSCLC, 99.3%; with NCI-H460 lung, 106%; in the test with HOP-92 NSCLC, 98.9%; in the test with NCI-H522 lung, 95.6%; in the test with A549/ATCC NSCLC, 96%. For the same compound, the figures for the growth in the test on 786-0 renal and in the test on COLO 205 colon were 107% and 112%, respectively.
In the case of `COc1cc2cc(Oc3ccc(NC(=O)Nc4ccc(Cl)c(Cl)c4)cc3)c(C)nc2cc1OC`, the growth was 7.74% (active) in the test with NCI-H226 lung; 55.2% with HOP-62 NSCLC; 3.68% (active) in the test with NCI-H460 lung; -9.31% (active) in the test on HOP-92 NSCLC; -13.7% (active) in the test on NCI-H522 lung; 20.3% with 786-0 renal. Besides, the growth with COLO 205 colon was 4.03% (active).
In the case of `Cc1ccc(NC(=S)NNC(=S)Nc2ccc(C)cc2)cc1`, the growth in the test with NCI-H226 lung is 94.7%; in the test with HOP-62 NSCLC, 45.2%; in the test with NCI-H460 lung, 89.4%; in the test with NCI-H522 lung, 32.7%; in the test with A549/ATCC NSCLC, 67%; in the test with 786-0 renal, 58.9%. For the same compound, the growth with COLO 205 colon is 84.3%.
For the compound `Nc1ccn(Cc2nnc(CCC(=O)c3nc4ccccc4[nH]3)o2)c(=O)n1`, the growth was 73.7% in the test on NCI-H226 lung; 82% in the test with HOP-62 NSCLC; 34.6% with NCI-H460 lung; 66.1% in the test on HOP-92 NSCLC; 84.2% with NCI-H522 lung; 63.8% with A549/ATCC NSCLC. In addition, the figures for the growth in the test on 786-0 renal and in the test on COLO 205 colon were 97.2% and 103%, respectively.
`CCn1c(SCc2ccc(C)cc2)nnc1-c1nn(-c2ccc(Cl)cc2Cl)c(-c2ccc(Cl)cc2)c1C`: the growth is 11.6% in the test with NCI-H226 lung; 9.33% (active) with HOP-62 NSCLC; 8.69% (active) in the test on NCI-H460 lung; -17.2% (active) in the test on HOP-92 NSCLC; -17.4% (active) with NCI-H522 lung; 9.87% (active) in the test on A549/ATCC NSCLC. Further, the growth was 12.2% with 786-0 renal and -34.3% (active) in the test on COLO 205 colon.
Turning to `C#CCOc1c(OC)cc(C(=O)/C(C)=C/c2cccc(N=[N+]=[N-])c2)cc1OC`, the growth was 68.9% in the test on NCI-H226 lung; 36% in the test with HOP-62 NSCLC; 16.7% in the test on NCI-H460 lung; 63.1% in the test on HOP-92 NSCLC; -48.6% (active) in the test on NCI-H522 lung; 18.8% with A549/ATCC NSCLC. Also, the growth in the test with 786-0 renal was 23.7%; in the test with COLO 205 colon, -31.8% (active).
Turning to `CN(C)CCCN1c2ccccc2CCc2ccc(Cl)cc21`, the growth in the test on NCI-H226 lung was 85.7%; in the test with NCI-H460 lung, 79.4%; with A549/ATCC NSCLC it was 72.4%; with 786-0 renal it was 71.3%; in the test with COLO 205 colon, -11.9% (active).
Turning to `C=CCn1c(SCC(=O)Nc2ccc(C(=O)/C=C/c3ccc(Cl)cc3)cc2)nnc1-c1cc(-c2ccccc2)nc2ccccc12`, the growth with NCI-H226 lung was 73.6%; in the test on NCI-H460 lung it was 98.6%; in the test with HOP-92 NSCLC, 91.5%; with NCI-H522 lung, 60.5%; in the test with A549/ATCC NSCLC, 89.7%; in the test with 786-0 renal it was 86.7%. In addition, in the test on COLO 205 colon, the growth was 99.5%.
